The target in assay [1] is Glutathione peroxidase 1 (Homo sapiens) (UniProt P07203). As to the kind of experiment: Primary qHTS Assay for Inhibitors of Recombinant Selenoprotein Glutathione Peroxidase 1 (GPX1) (AID 1845191). Further: nearly all actives have a fitted effect of over 65% in size. On activity, negative = inhibition: on the % scale 0 is the no-effect control and ±100 the full control effect. The gist of the method:
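Recombinant GPX1 (10 nM final) was preincubated with compound for 30 min at room temperature, then reacted with 1 mM GSH, 0.5 mM CHP, 0.5 mM NADPH and 100 nM glutathione reductase; NADPH fluorescence (340/450 nm) was read at 0 and 15 min.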

The target in assay [2] is Phospholipid hydroperoxide glutathione peroxidase GPX4 (Homo sapiens) (UniProt P36969). Nature of the assay: Primary qHTS Assay for Inhibitors of Recombinant Selenoprotein Glutathione Peroxidase 4 (GPX4) (AID 1845192). Further: nearly all actives have a fitted effect of over 65% in size. An outline of the steps:
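GR-coupled readout: 100 nM GR, 1 mM GSH, 0.5 mM NADPH; NADPH fluorescence (ex 340/em 450 nm) read at t=0 and after 15 min RT. GPX4 200 nM, preincubated 30 min with compound; substrate 0.5 mM CHP.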

For assay [3], the target named is Luciferin 4-monooxygenase (Photinus pyralis) (UniProt P08659). As to the kind of experiment: Primary firefly luciferase (FLuc) qHTS assay for identification of artifact compounds. (AID 1845220). Further: nearly all actives have a fitted effect of over 60% in size. Further: potency means the concentration at half of the fitted maximal effect. An outline of the steps: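 In this counter-screen for luciferase artifacts, test compounds met substrate (10 uM each luciferin and ATP) before 10 nM enzyme started the reaction. Light output was measured 5 min later.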

The nature of assay [4]: Primary fluorescence-based thiol-reactive (MSTI) qHTS assay for identification of artifact compounds. (AID 1845221). Further: nearly all actives have a fitted effect of over 65% in size. Further: potency means the concentration at half of the fitted maximal effect.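 On activity change, negative = thiol reactive: series mostly up to about 54 µM; thiol-reactive compounds lower the probe fluorescence signal.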 An outline of the steps: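 Thiol-reactive compounds detected by quenching of 4 uM MSTI fluorescence (525/598 nm) after 1 h room-temperature dark incubation in PBS pH 7.4, 2% DMSO. qHTS titration; percent inhibition Hill-fitted against Acetyl-MSTI/MSTI controls.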

Assay [5] relates to Nanoluciferase (engineered Oplophorus gracilirostris luciferase). Nature of the assay: Primary Nanoluciferase (NLuc) qHTS assay for identification of artifact compounds. (AID 1845222).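 Further: NLuc secreted into diluted conditioned medium of S16 cells; series mostly up to about 54 µM; 0% = DMSO and -100% = no enzyme.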 An outline of the steps: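 Using secreted nanoluciferase in S16 culture medium (0.22 um filtered, 1:55 dilution), compounds were preincubated 15 min at RT. Signal was generated with Nano-Glo reagent (1:100) over 5 min.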

A short description of assay [6]: Primary redox qHTS assay for identification of artifact compounds. (AID 1845223).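 Further: 0% = DMSO and 100% = reference compound.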 An outline of the steps: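 Amplex Red (25 uM) and HRP (250 mU/mL) in HBSS, with compounds for 15 min, then 250 uM DTT for 30 min, room temperature, dark. Fluorescence 525/598 nm read; normalized to DMSO and 10 uM DA3003; Hill fit.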

Experimental findings from PubChem BioAssay (NCATS) are described below.

Values without a mark were called inactive. Results filed as inconclusive are left out. The source made the active and inactive calls. The call rests on the fitted dose curve; in most records, active means well fitted curve in the direction sought with a large enough effect; inconclusive means small, poorly fitted or top-dose-only effect, or another doubt; inactive means no such curve, though single readings can be large; an effect the other way counts as inactive or inconclusive.

Sequence of Phospholipid hydroperoxide glutathione peroxidase GPX4 (Homo sapiens) (P36969 whole entry, looked up): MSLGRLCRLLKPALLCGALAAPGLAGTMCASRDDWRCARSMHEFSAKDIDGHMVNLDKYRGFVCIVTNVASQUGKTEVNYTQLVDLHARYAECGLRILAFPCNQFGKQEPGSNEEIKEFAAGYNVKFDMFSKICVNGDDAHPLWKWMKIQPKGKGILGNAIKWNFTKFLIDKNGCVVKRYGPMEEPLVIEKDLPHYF
Sequence of Glutathione peroxidase 1 (Homo sapiens) (P07203 whole entry, looked up): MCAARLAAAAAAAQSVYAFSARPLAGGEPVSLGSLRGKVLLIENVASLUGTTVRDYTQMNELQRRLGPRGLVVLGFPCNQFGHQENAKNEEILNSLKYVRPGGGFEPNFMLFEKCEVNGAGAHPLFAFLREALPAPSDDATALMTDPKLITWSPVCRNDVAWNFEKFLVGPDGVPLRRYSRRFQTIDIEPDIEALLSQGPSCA

As for `C=C1CCC2C(C)(C(=O)OC)CCCC2(C)C1CCC(C)CC(=O)O` (stereo not given), the Potency entry in assay [1], in assay [2], in assay [3], in assay [4], in assay [5] and in assay [6] was “inactive” throughout.
Turning to `CC1(C)CCCC2(C)C(C(=O)O)=CCC12` (stereo not given), the Potency entry in assay [1], in assay [2], in assay [3], in assay [4], in assay [5] and in assay [6] was “inactive” each time.
Regarding `C/C(=C\CCC(C)CCO)C(=O)O[C@@H]1[C@@H](O)[C@H](OC2OC=C(C(=O)O)C3CCC(C)(O)C23)O[C@H](CO)[C@H]1O` (stereo not given in full), the Potency result in assay [1], in assay [2], in assay [3], in assay [5] and in assay [6] was “inactive” in each case. Moreover, the Potency in assay [4] is 8.22 µM (active).
On to `O=C(O)CC1CCC(c2ccc(-c3ccc4nc(C(=O)NCc5ccc(OC(F)(F)F)cc5)cn4c3)cc2)CC1` (stereo not given), for which the Potency entry in assay [1], in assay [2], in assay [3], in assay [4], in assay [5] and in assay [6] was “inactive” throughout.
On to `O=C(COc1cccc2c(=O)[nH]ccc12)c1ccccc1`, for which the Potency result in assay [1], in assay [2], in assay [3], in assay [4], in assay [5] and in assay [6] was “inactive” throughout.
`CCOc1ccc(S(=O)(=O)n2c(C)nc3ccccc32)cc1`: the Potency result in assay [1], in assay [2], in assay [3], in assay [4], in assay [5] and in assay [6] was “inactive” throughout.
Take `CC1=C(C)C(=O)OC(C(C)C2CCC3C4C5OC5C5(O)CC(OC6OC(CO)C(OC7OC(C)C(O)C(O)C7O)C(O)C6O)CC(O)C5(C)C4CCC23C)C1` (stereo not given): the Potency result in assay [1], in assay [2], in assay [3], in assay [4], in assay [5] and in assay [6] was “inactive” throughout.
For `COc1c2c(c(C)c3c1C(=O)OC3)O[C@@]1(C)CC(O)C(C(C)(C)O)[C@](C)(CCC(=O)O)[C@H]1C2` (stereo not given in full), the Potency entry in assay [1], in assay [2], in assay [3], in assay [4], in assay [5] and in assay [6] was “inactive” each time.
Turning to `C=C(C)C1Cc2cc(C(=O)OC3OC(CO)C(O)C(O)C3O)ccc2O1` (stereo not given), the Potency entry in assay [1], in assay [2], in assay [3], in assay [5] and in assay [6] was “inactive” each time. Further, in assay [4], the Potency is 9.27 µM (active).
As for `CCOCc1nc2c(N)nc3ccccc3c2n1CC(C)(C)O`, the Potency result in assay [1], in assay [2], in assay [3], in assay [4], in assay [5] and in assay [6] was “inactive” each time.
`CC(=O)N[C@H]1[C@H](O[C@H]2CC[C@@]3(C)C(CC[C@]4(C)C3CC=C3[C@@H]5CC(C)(C)CC[C@]5(C(=O)OC5OCC(O)C(O)C5O)CC[C@]34C)C2(C)C)O[C@H](COC2OC(C)C(O)C(OC3OC(C)C(O)C(O)C3O)C2O)[C@@H](O)[C@@H]1O` (stereo not given in full): the Potency entry in assay [1] and in assay [2] was “inactive” each time. Further, in assay [3], the outcome was “inactive [at 11.6 µM]”. For the same compound, in assay [4], the activity change, negative = thiol reactive is 127% [at 11.5 µM]. For the same compound, in assay [5], the activity, negative = inhibition was 4.87% [at 11.6 µM]. In addition, in assay [6], the redox activity (% of DA3003) was 3.21% [at 11.5 µM].
For `CCC(O)(C(=O)OCc1ccccc1NC(=O)CCC(=O)O)C(C)O` (stereo not given), the Potency entry in assay [1], in assay [2], in assay [3], in assay [4], in assay [5] and in assay [6] was “inactive” each time.
As to `COc1ccc([C@H]2CNC(=O)C2)cc1OC1CCCC1`, the Potency entry in assay [1], in assay [2], in assay [3], in assay [4], in assay [5] and in assay [6] was “inactive” in each case.
Turning to `COCCN1CCN(Cc2ccc(-c3n[nH]c4c3C(=O)c3c(NC(=O)NN5CCOCC5)cccc3-4)cc2)CC1`, the Potency result in assay [1], in assay [2], in assay [3], in assay [4], in assay [5] and in assay [6] was “inactive” each time.
In the case of `Cc1ccc(C(=O)Nc2noc3ccccc23)cc1`, the Potency result in assay [1], in assay [2], in assay [4], in assay [5] and in assay [6] was “inactive” each time. In addition, the Potency in assay [3] is 0.0849 µM (active).
For the compound `CCCCOC(=O)NC(=O)C1c2ccccc2Oc2ccccc21`, the Potency entry in assay [1], in assay [2], in assay [3], in assay [4], in assay [5] and in assay [6] was “inactive” in each case.
As to `O=S(=O)(NC1CCC(c2cc(F)ccc2F)(S(=O)(=O)c2ccc(Cl)cc2)CC1)C(F)(F)F` (stereo not given), the Potency result in assay [1], in assay [2], in assay [3], in assay [4], in assay [5] and in assay [6] was “inactive” each time.
Take `C=C(C)C1CCC2(C(=O)O[C@@H]3O[C@H](CO[C@@H]4O[C@H](CO)[C@@H](O)[C@H](O)[C@H]4O)[C@@H](O)[C@H](O[C@@H]4O[C@@H](C)[C@H](O)[C@@H](O)[C@H]4O)[C@H]3O)CCC3(C(=O)O)C(CCC4C5(C)CCC(O)C(C)(C)C5CCC43C)C12` (stereo not given in full): the Potency entry in assay [1] and in assay [2] was “inactive” each time. For the same compound, the outcome in assay [3] is “inactive [at 11.6 µM]”. Further, the activity change, negative = thiol reactive in assay [4] was 301% [at 11.5 µM]. The activity, negative = inhibition in assay [5] is 0% [at 11.6 µM]. The redox activity (% of DA3003) in assay [6] is 10.3% [at 11.5 µM].
With `COC(=O)C1=CO[C@@H](O)C2C(CO)=CCC12` (stereo not given in full), the Potency result in assay [1], in assay [2], in assay [3], in assay [4], in assay [5] and in assay [6] was “inactive” throughout.
`C=C1C(OC(=O)/C(C)=C\C)[C@@]23CCC4[C@@](C)(CCC[C@@]4(C)C(=O)O)C2CC[C@H]1C3OC(C)=O` (stereo not given in full): the Potency entry in assay [1], in assay [2], in assay [3], in assay [4], in assay [5] and in assay [6] was “inactive” each time.
